The supplement of paper PMC10849652
Of roughly 7,900 targets only a part is listed; those with a hit were picked by preference. About 0.6% of all pairs of compound and target were hits. Values without a mark were called inactive.

Legend:
Experiment in all cases: log2 fold change, soluble protein after heating vs DMSO (PISA); higher = thermal stabilisation; K562 cells, 10 uM, 30 min; active = over 0.2 and 3.5 SD of the protein, either way, in both replicates (recomputed)
[1] = compound: COC1=CC=C(C=C1)CN2C=CC3=C2C=C(C=C3)C(=O)NO
Method in brief: (§1)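 Quantification of soluble protein used TMTpro 16plex LC-MS/MS, with channel sums equalised. Samples were the supernatant after 21,000xg for 90 min of pooled aliquots from K562 cells (2×10^6 cells/mL) treated with 10 μM compound for 30 min, heated for 3 min over 48°C-58°C, and extracted in PBS with 0.5% NP-40 at 4°C. Values, from duplicates, describe thermal stability against control samples on a log2 fold-change scale.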

filanesib = compound: CON(C)C(=O)N1N=C(c2cc(F)ccc2F)S[C@@]1(CCCN)c1ccccc1 [filanesib]
Method in brief: as §1

zotarolimus = compound: CO[C@H]1C[C@@H]2CC[C@@H](C)[C@@](O)(O2)C(=O)C(=O)N2CCCC[C@H]2C(=O)O[C@H]([C@H](C)C[C@@H]2CC[C@H](n3cnnn3)[C@H](OC)C2)CC(=O)[C@H](C)/C=C(\C)[C@@H](O)[C@@H](OC)C(=O)[C@H](C)C[C@H](C)/C=C/C=C/C=C/1C [zotarolimus]
Method in brief: as §1

idasanutlin = compound: COc1cc(C(=O)O)ccc1NC(=O)[C@@H]1N[C@@H](CC(C)(C)C)[C@](C#N)(c2ccc(Cl)cc2F)[C@H]1c1cccc(Cl)c1F [idasanutlin]
Method in brief: as §1

alisertib = compound: COc1cc(Nc2ncc3c(n2)-c2ccc(Cl)cc2C(c2c(F)cccc2OC)=NC3)ccc1C(=O)O [alisertib]
Method in brief: as §1

[2] = compound: COc1cc2nc(-c3cc(F)ccc3O)nc(N[C@@H]3CNC[C@H]3C(C)(C)O)c2cc1OC
Method in brief: as §1

gefitinib = compound: COc1cc2ncnc(Nc3ccc(F)c(Cl)c3)c2cc1OCCCN1CCOCC1 [gefitinib]
Method in brief: as §1

[3] = compound: COc1cccc2cc(-c3nc([C@H]4CC[C@H](C(=O)O)CC4)n4ncnc(N)c34)[nH]c12
Method in brief: as §1

lapatinib = compound: CS(=O)(=O)CCNCc1ccc(-c2ccc3ncnc(Nc4ccc(OCc5cccc(F)c5)c(Cl)c4)c3c2)o1 [lapatinib]
Method in brief: as §1

pictilisib = compound: CS(=O)(=O)N1CCN(Cc2cc3nc(-c4cccc5[nH]ncc45)nc(N4CCOCC4)c3s2)CC1 [pictilisib]
Method in brief: as §1

UniProt Q9Y487, sequence (Q9Y487 whole entry, looked up): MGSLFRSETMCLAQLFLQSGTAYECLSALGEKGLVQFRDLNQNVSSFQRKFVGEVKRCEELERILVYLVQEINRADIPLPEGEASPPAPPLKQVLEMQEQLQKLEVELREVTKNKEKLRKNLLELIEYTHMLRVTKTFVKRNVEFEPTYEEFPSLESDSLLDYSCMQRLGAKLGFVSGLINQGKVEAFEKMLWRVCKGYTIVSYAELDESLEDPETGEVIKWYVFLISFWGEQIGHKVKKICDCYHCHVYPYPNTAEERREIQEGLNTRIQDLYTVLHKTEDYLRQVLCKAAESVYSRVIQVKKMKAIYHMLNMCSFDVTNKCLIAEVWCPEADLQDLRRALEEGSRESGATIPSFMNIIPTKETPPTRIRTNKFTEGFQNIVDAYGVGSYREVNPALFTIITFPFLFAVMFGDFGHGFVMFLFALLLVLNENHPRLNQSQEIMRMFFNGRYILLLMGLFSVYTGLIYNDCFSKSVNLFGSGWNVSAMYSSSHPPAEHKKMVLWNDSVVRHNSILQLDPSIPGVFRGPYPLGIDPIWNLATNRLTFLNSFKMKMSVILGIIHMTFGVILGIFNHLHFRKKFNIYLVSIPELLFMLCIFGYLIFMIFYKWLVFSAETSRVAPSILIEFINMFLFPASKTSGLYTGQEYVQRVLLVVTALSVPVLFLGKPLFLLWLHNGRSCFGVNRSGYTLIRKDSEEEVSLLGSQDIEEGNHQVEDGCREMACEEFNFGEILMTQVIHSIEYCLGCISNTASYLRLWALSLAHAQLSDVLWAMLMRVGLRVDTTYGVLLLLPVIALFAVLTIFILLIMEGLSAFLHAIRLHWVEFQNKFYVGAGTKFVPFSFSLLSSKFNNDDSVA
UniProt Q9BTT0, sequence (Q9BTT0 whole entry, looked up): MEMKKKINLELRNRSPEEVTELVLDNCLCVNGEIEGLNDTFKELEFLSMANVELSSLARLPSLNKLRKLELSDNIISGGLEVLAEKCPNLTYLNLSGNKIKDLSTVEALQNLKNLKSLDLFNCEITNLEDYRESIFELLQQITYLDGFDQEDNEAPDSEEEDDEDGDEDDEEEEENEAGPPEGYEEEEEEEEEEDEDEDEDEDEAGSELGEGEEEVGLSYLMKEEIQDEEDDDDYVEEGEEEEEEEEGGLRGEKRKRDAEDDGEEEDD
UniProt Q02252, sequence (Q02252 whole entry, looked up): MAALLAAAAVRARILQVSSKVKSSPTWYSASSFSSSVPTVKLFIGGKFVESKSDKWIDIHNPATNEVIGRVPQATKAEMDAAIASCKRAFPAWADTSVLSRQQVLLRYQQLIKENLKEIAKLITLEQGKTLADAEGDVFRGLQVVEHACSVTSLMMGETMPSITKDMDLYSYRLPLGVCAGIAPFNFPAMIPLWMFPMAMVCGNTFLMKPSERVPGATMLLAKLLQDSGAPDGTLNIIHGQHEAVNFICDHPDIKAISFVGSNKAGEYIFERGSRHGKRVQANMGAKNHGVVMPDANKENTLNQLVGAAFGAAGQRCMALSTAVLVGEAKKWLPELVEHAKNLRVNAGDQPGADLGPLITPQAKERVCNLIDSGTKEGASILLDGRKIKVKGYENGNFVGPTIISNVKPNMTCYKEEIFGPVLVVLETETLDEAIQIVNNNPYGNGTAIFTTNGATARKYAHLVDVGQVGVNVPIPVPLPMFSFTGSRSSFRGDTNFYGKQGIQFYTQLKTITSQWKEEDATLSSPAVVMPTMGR
UniProt Q53FZ2, sequence (Q53FZ2 whole entry, looked up): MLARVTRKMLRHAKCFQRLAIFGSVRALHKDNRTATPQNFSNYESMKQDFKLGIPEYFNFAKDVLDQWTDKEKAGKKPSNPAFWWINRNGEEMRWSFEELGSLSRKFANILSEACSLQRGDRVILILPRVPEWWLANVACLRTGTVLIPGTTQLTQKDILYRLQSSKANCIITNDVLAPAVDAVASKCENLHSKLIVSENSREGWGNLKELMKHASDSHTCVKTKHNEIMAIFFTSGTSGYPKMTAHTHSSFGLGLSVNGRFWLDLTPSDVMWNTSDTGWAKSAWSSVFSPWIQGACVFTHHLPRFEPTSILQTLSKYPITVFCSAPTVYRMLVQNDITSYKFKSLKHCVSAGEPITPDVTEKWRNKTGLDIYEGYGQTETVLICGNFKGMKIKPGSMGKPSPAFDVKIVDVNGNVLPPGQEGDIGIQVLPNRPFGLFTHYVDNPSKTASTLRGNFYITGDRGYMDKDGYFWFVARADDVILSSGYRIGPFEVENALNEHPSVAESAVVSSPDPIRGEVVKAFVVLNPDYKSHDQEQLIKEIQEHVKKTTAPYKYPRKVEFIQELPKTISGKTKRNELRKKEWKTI
UniProt Q9UJX6, sequence (Q9UJX6 whole entry, looked up): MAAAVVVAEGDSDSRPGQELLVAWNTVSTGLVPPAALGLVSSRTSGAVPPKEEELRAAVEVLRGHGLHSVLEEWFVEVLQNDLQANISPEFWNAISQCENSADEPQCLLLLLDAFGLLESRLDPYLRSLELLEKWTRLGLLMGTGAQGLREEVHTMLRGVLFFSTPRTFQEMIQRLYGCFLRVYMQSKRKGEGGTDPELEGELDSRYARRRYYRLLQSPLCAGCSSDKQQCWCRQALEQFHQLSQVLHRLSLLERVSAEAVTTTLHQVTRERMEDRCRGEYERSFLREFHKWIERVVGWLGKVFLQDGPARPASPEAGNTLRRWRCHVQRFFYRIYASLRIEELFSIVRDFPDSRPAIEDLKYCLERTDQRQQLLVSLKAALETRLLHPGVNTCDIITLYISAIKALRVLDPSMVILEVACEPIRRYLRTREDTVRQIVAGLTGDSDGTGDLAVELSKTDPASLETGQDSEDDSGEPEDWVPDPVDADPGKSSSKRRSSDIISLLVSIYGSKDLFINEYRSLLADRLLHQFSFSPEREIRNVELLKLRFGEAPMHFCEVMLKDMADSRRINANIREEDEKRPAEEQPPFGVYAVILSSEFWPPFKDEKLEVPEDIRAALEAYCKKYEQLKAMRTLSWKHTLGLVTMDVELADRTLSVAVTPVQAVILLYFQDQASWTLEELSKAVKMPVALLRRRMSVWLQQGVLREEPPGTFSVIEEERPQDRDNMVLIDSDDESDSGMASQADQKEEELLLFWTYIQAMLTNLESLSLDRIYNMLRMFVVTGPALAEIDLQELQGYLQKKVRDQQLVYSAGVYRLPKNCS
UniProt P35611, sequence (P35611 whole entry, looked up): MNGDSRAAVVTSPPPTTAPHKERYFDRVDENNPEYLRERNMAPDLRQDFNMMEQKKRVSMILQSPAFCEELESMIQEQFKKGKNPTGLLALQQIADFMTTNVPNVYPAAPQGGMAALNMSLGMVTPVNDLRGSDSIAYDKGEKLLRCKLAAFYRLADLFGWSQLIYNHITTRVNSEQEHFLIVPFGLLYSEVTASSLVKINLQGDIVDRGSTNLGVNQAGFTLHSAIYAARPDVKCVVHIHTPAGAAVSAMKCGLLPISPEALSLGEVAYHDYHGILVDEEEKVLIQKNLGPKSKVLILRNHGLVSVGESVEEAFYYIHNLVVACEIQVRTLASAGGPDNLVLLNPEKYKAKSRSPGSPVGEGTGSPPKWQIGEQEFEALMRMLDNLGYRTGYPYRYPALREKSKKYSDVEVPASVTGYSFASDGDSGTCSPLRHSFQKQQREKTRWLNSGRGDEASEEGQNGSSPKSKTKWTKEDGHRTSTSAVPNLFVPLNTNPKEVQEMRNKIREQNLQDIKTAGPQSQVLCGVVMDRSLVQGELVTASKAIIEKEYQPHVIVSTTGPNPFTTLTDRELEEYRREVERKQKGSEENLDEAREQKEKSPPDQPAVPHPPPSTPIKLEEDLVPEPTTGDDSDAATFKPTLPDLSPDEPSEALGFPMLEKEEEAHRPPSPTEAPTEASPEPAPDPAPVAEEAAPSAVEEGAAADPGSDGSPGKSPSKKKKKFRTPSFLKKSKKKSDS
UniProt Q16864, sequence (Q16864 whole entry, looked up): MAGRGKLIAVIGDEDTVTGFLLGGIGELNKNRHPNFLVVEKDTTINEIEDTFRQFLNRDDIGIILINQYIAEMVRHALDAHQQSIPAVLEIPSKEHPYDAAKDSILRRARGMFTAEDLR
UniProt O60488, sequence (O60488 whole entry, looked up): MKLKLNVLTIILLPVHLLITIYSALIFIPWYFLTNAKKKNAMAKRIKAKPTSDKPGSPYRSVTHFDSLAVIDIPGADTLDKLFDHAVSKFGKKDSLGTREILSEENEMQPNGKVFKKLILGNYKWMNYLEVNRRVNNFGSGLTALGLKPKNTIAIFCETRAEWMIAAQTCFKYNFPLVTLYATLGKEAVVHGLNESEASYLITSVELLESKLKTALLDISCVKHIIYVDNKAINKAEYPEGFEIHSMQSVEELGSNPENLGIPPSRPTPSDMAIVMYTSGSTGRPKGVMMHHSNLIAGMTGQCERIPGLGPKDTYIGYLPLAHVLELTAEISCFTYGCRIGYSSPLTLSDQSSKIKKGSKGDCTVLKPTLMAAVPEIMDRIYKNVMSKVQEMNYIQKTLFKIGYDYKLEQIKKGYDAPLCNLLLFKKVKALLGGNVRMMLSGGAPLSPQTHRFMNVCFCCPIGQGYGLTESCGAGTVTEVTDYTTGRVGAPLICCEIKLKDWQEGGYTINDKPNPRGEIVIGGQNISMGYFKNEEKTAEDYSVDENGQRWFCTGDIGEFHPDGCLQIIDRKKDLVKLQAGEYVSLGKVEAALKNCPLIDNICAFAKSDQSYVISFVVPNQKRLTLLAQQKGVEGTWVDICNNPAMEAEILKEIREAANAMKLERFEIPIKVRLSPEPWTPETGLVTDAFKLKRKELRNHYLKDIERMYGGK
UniProt P52895, sequence (P52895 whole entry, looked up): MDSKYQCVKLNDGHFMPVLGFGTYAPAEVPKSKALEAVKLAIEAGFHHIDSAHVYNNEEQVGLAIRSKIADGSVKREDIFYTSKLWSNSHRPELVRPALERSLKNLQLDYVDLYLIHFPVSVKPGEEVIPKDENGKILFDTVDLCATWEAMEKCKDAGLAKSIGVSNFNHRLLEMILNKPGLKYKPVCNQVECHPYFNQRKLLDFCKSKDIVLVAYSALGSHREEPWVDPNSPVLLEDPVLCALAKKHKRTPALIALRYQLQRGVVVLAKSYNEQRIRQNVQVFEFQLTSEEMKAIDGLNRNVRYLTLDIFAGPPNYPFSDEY

Row | Target | log2 fold change [1] | log2 fold change (filanesib) | log2 fold change (zotarolimus) | log2 fold change (idasanutlin) | log2 fold change (alisertib) | log2 fold change [2] | log2 fold change (gefitinib) | log2 fold change [3] | log2 fold change (lapatinib) | log2 fold change (pictilisib)
1 | AKR1C2 (UniProt P52895) | 0.706 (active) | 0.259 | 0.097 | -0.015 | -0.012 | -0.013 | 0.044 | -0.012 | 0.068 | 0.165
2 | AURKA (UniProt O14965) | 0.021 | 0.009 | -0.021 | -0.095 | 1.36 (active) | 0.048 | -0.03 | 0.01 | 0.025 | 0.055
3 | ANP32E (UniProt Q9BTT0) | 0.027 | 0.011 | 0.066 | 0.061 | 0.045 | -0.039 | 0.021 | -0.027 | -0.011 | 0.06
4 | AAR2 (UniProt Q9Y312) | 0.022 | 0.111 | 0.042 | 0.002 | -0.129 | 0.104 | 0.075 | 0.058 | -0.005 | -0.082
5 | BMP2K (UniProt Q9NSY1) | 0.032 | -0.019 | 0.029 | -0.092 | 0 | 0.055 | 0.024 | 0.111 | 0.01 | 0.102
6 | B4GALT1 (UniProt P15291) | -0.04 | 0.014 | 0.067 | 0 | 0.051 | -0.037 | 0.022 | 0.021 | 0.042 | 0.128
7 | AP2B1 isoform 2 (UniProt P63010) | 0.08 | 0.022 | 0.036 | -0.019 | -0.062 | 0.012 | 0.01 | 0.01 | 0.049 | 0.015
8 | ACSM3 (UniProt Q53FZ2) | 0.134 | -0.056 | 0.009 | -0.017 | -0.033 | 0.101 | -0.034 | 0.028 | -0.025 | 0.198
9 | ANAPC2 (UniProt Q9UJX6) | 0.026 | -0.042 | 0.012 | -0.047 | -0.074 | -0.038 | -0.034 | -0.004 | 0.059 | 0.015
10 | ATP6V1F isoform 2 (UniProt Q16864) | 0.126 | 0.162 | 0.036 | 0.095 | -0.158 | -0.151 | 0.019 | 0.021 | -0.112 | -0.054
11 | ADD3 (UniProt Q9UEY8) | 0.018 | 0.059 | -0.074 | 0.02 | -0.063 | 0.057 | 0.021 | 0.063 | -0.006 | 0.075
12 | ACP1 isoform 2 (UniProt P24666) | 0.029 | 0.095 | 0.009 | 0.028 | 0.094 | 0.036 | 0.045 | -0.077 | 0.014 | 0.055
13 | AGPAT5 (UniProt Q9NUQ2) | -0.043 | -0.153 | 0 | -0.044 | 0.113 | -0.111 | 0.018 | 0.071 | 0.119 | 0.062
14 | ALDH6A1 (UniProt Q02252) | -0.128 | -0.025 | 0.024 | -0.032 | -0.09 | 0.029 | 0.04 | 0.066 | 0.02 | 0.063
15 | AARSD1 isoform 3 (UniProt Q9BTE6) | -0.47 (active) | -0.013 | 0.012 | 0.076 | -0.067 | -0.012 | 0.083 | -0.081 | 0.045 | 0.029
16 | ACP1 (UniProt P24666) | 0.008 | -0.047 | -0.039 | -0.078 | 0.029 | 0.056 | 0.003 | -0.086 | -0.073 | -0.062
17 | ACTR1B (UniProt P42025) | 0.084 | 0.044 | -0.026 | -0.136 | -0.163 | 0.008 | 0.04 | 0.073 | -0.104 | 0.127
18 | ALKBH5 (UniProt Q6P6C2) | 0.124 | 0.001 | -0.067 | 0.016 | -0.12 | 0.044 | 0.023 | -0.138 | -0.008 | 0.094
19 | ADD1 isoform 3 (UniProt P35611) | 0.071 | 0.013 | -0.025 | 0.014 | -0.059 | -0.009 | 0.007 | 0.066 | 0.015 | -0.004
20 | ARFGAP2 (UniProt Q8N6H7) | -0.067 | 0.024 | -0.005 | -0.029 | -0.058 | 0.156 | -0.004 | -0.064 | -0.001 | 0.013
21 | ARL3 (UniProt P36405) | 0 | -0.017 | -0.006 | -0.062 | -0.076 | -0.007 | -0.018 | 0.047 | -0.03 | 0.031
22 | ADRM1 (UniProt Q16186) | 0.088 | 0.008 | 0.057 | -0.073 | -0.031 | -0.029 | -0.055 | -0.045 | 0.022 | -0.013
23 | ARFIP1 (UniProt P53367) | 0.354 | -0.049 | -0.021 | 0.094 | 1.31 | 0.042 | -0.091 | -0.005 | -0.076 | -0.076
24 | ACSL3 (UniProt O95573) | 0.126 | -0.045 | 0.019 | -0.127 | 0.026 | 0.046 | 0.021 | 0.037 | 0 | 0.022
25 | ARAF (UniProt P10398) | 0 | -0.022 | 0.06 | 0.006 | 0.076 | -0.274 (active) | 0.076 | 0.06 | 0.076 | -0.175
26 | ATP6V0A2 (UniProt Q9Y487) | -0.029 | -0.083 | 0.011 | 0.004 | -0.082 | -0.07 | -0.058 | -0.056 | 0.016 | -0.071
27 | ACSL4 (UniProt O60488) | 0.09 | -0.071 | -0.058 | -0.113 | -0.006 | -0.105 | 0.075 | -0.053 | 0.052 | 0.052
